Source: PubChem BioAssay AID1220 (Sanford-Burnham Center for Chemical Genomics, 2008)
Hit rate of the full screen: of about 190,000 compounds, about 1,300 (0.68%) were called active. This is one part of a sample in which actives are shown more often than they occur. Values without a mark were called inactive. Cut-off read from the data, not from the text of the source: active = inhibition above about 50%; inactive = the rest.

What follows are molecules tested against Mannose-6-phosphate isomerase (Homo sapiens) (UniProt P34949) (assay: MPI inhibition at elevated mannose 6-phosphate – biochemical, fluorescence intensity, high mannose 6-phosphate, primary screen (AID 1220)). Conditions: recombinant PMI enzyme, coupled fluorescence intensity; at 20 µM; stronger effect = higher value.
Sequence of Mannose-6-phosphate isomerase (Homo sapiens) (P34949 whole entry, looked up): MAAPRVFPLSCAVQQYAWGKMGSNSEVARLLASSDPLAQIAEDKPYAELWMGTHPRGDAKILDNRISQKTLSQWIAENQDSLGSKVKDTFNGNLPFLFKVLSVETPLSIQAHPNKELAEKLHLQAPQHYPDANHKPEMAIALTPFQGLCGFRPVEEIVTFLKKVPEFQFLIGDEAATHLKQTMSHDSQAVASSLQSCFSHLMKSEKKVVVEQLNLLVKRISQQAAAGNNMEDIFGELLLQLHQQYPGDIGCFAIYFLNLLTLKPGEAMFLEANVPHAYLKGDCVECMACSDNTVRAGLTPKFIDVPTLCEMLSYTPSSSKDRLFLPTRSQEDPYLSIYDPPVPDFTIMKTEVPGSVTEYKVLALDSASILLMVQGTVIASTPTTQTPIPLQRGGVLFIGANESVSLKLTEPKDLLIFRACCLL

Compound	inhibition
N#CCCn1cc(C(=O)N2CCOCC2)c(-c2ccc3c(c2)OCCO3)n1	5.1%
CC(=O)OCc1c(F)c(F)c(-n2nc(C)cc2C)c(F)c1F	1.5%
CCN(CC)c1ccc(N=Cc2ccccc2[N+](=O)[O-])cc1	64.4% (active)
S=C(NCCc1ccccc1)Nc1ccc(Nc2ccccc2)cc1	0%
CC[n+]1c(/C=C/N(C)c2ccccc2)oc2ccc(Cl)cc21	51.8% (active)
CCc1nnc(N/N=C/c2ccc(-c3ccc([N+](=O)[O-])cc3)o2)n1N	41.3%
CC(C)C(=O)Nc1ccc2nn(-c3ccccc3)nc2c1	-0.5%
CCOc1cc(/C=C2\C(=O)N(CCc3ccc(OC)c(OC)c3)C(C)=C2C(=O)OC)ccc1O	50.6% (active)
CCOc1ccc(C(=O)N[C@H](C(=O)Nc2cccc(S(=O)(=O)N3CCCCC3)c2)C(C)C)cc1	57.6% (active)
CCn1cc(Cl)c(C(=O)Nc2nc3ccccc3n2CCN2CCCCC2)n1	-2.9%
N#Cc1cccc(N=c2ssnc2Cl)c1	43%
O=C(COc1cccc(C(F)(F)F)c1)N1CCN(c2ccc(O)cc2)CC1	50.6% (active)
O=C(CCCN1C(=O)c2cccc3cccc(c23)C1=O)N1CCN(c2ncccn2)CC1	10.1%
Cc1coc2c1c(C)cc1oc(=O)c(Cc3ccccc3)c(C)c12	-11.6%
O=C(COC(=O)Cc1ccccc1[N+](=O)[O-])NC1CCCC1	55.4% (active)
Cc1cc(NC(=O)CSc2nc(-c3ccccc3)nc3c2c(=O)n(C)c(=O)n3C)no1	-6.7%
Cc1cc(F)ccc1NCc1ccccc1[N+](=O)[O-]	70% (active)
CC(NC(=O)COC(=O)CC(c1ccccc1)c1ccccc1)c1ccccc1 (centres undefined)	7.9%
CCOC(=O)/C(N=Nc1ccc(C(=O)O)cc1[N+](=O)[O-])=C(\C)O	-1.9%
O=C(O)Cn1c2ccccc2c2ccccc21	-2.4%
COCCNC(=O)Cn1c(=O)n(CCCCCC(=O)NCc2ccc3c(c2)OCO3)c(=O)c2sccc21	-13.4%
Cc1ccc(CN(c2ccc(C(=O)N3CCCC3)cc2)S(C)(=O)=O)cc1	-1.2%

Compound	inhibition
O=C(CCCn1c(=O)oc2ccccc21)NC1CCCCCC1	-6.9%
CCC(C(=O)Nc1cnccn1)c1ccccc1 (centres undefined)	4%
CCCSc1cc(=O)n(-c2ccc(F)cc2)nc1C(=O)OCC	-6%
N#C/C(=C\c1ccc(-c2ccccc2[N+](=O)[O-])o1)C(=O)Nc1nc(-c2cccs2)cs1	53.1% (active)
O=C(Nc1ccccc1)C1=C[C@H](c2csc3ccccc23)C[C@H](OCCCCO)O1	12.8%
CC(Cl)c1cc(-c2ncc(C(F)(F)F)cc2Cl)no1 (centres undefined)	-4.3%
Cc1sc2nc(CN3CCOCC3)nc(NCCc3ccccc3)c2c1C	2%
CCOc1ccccc1NC(=O)Cn1nnc(-c2ccc(OCC)c(OCC)c2)n1	-1.1%
COCCNC(=O)Cn1nc(C(F)(F)F)cc1C	21.9%
Cc1nc2ccc(Cl)cc2nc(C)/c1=N\O	32.9%
Cc1nc(N2CCCC2)c2ccsc2n1	-2.9%
CCCCC(=O)NC(c1ccco1)c1c(O)ccc2ccccc12 (centres undefined)	30.3%
CCOc1cc(NC(=S)NCC2CCCO2)c(OCC)cc1NC(=O)CC(C)C (centres undefined)	15.4%
COc1ccc(O)c(C=Nc2cc(C)on2)c1	23.9%
CC(C)(C)NCC(=O)N/N=C/c1ccc(OCc2ccccc2)cc1	-4.4%
CC(=O)Oc1c(C)cc(O)c2ccccc12	19.2%
CCS(=O)(=O)NCCc1cc2cc(C)c(C)cc2[nH]c1=O	0.4%
CCOc1ccc(C(C)=O)cc1CSc1nnc(-c2cccs2)n1CC1CCCO1 (centres undefined)	10.7%
COc1ccccc1NC(=O)/C(C#N)=C/c1cc([N+](=O)[O-])ccc1N1CCCC1	-6.4%
CC(C)(C)C(=O)NC(Nc1cccc2cccnc12)C(Cl)(Cl)Cl (centres undefined)	60.1% (active)
COc1ccc(NC(=O)c2onc(C)c2Cl)cc1OC	-15%
CCNC(=S)N1CCN(C(c2ccccc2)c2ccccc2)CC1	18.7%

Compound	inhibition
O=C(Nc1cccc(NC(=O)c2cccnc2)c1)c1cccnc1	7.6%
COc1cc2c(cc1O)CC[n+]1cc3c(OC)c(OC)ccc3cc1-2	39.9%
Cc1cc(=O)n2ccccc2c1C#N	3.5%
O=C(Oc1c(Cl)cc(Cl)c2cccnc12)N1CCOCC1	1.1%
CCOc1cc(NC(=S)NCC2CCCO2)c(OCC)cc1NC(=O)c1ccccc1F (centres undefined)	53.9% (active)
CCC(=O)NC(c1ccc([N+](=O)[O-])cc1)c1c(O)ccc2ccccc12 (centres undefined)	14.3%
CCOC(=O)c1c2ccc(OCC(=O)N/N=C/c3ccc(Cl)cc3)cc2n2ccccc12	48.6%
Cc1ccc(S(=O)(=O)N2CCOCC2)cc1NC(=O)CN1CCN(c2ccc(O)cc2)CC1	53.9% (active)
Cc1ccc(-c2nc(SCC(=O)Nc3cc(S(=O)(=O)N4CCCCC4)ccc3Cl)n[nH]2)cc1	10.9%
CCCc1cc(=O)oc2cc(C)cc(O)c12	2.5%
Cc1nc(N2CCN(S(=O)(=O)c3cccc4nonc34)CC2)c2c3c(sc2n1)CCCC3	14.8%
CC(=O)Nc1c(S(=O)(=O)c2ccccc2)c2nc3ccccc3nc2n1Cc1ccccc1	7.9%
CCOC(=O)c1c(C)[nH]c2cc(Br)c(O)cc12	2.1%
Cc1ccc(C(=O)CC2(O)C(=O)N(C)c3ccccc32)s1 (centres undefined)	9.4%
CCOC(=O)c1cccc(NC(=O)CN(c2ccc(OC)cc2)S(=O)(=O)c2c(C)noc2C)c1	19.2%
COc1cccc(C2=NOC(C(=O)NC(C)C)C2)c1 (centres undefined)	3.6%
O=C1c2ccccc2C(=O)c2c1ncn2-c1ccccc1	59.1% (active)
Cc1cc(NC(=O)CCCC(=O)NCc2cccs2)no1	3.8%
CCc1nn(C(C)C(=O)Nc2cccc(C)c2C)c(=O)c2cc3occc3n12 (centres undefined)	6.9%
CCSc1nc2sc3c(c2c(=O)n1C1CCCCC1)CCN(C)C3	-33.5%
